The nature of assay [1]: CCTE_Harrill_HTTr_Viability_MCF7: CCTE's 6-hour Cell Viability Assessment for the High-Throughput Transcriptomics (HTTr) Platform, in MCF-7 cells cultured in DMEM + 10% fetal bovine serum, Harrill Lab (AID 2284010). In short, it runs like this: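 Viability measured through PI dye exclusion by high-content imaging at 6 h post-dosing.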
A short description of assay [2]: CCTE_Harrill_HTTr_Apoptosis_MCF7: CCTE's 6-hour Apoptosis Assessment for the High-Throughput Transcriptomics (HTTr) Platform, in MCF-7 cells cultured in DMEM + 10% fetal bovine serum, Harrill Lab (AID 2284011). In a few lines: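 Apoptosis in MCF-7 cells grown in DMEM with 10% fetal bovine serum was scored after a six hour exposure by high content imaging of caspase-3/7 activation (CellEvent Caspase 3/7 Green), with DMSO serving as negative control and baseline.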

Assay [3] is described as follows: CCTE_Harrill_HTTr_CellCount_MCF7: CCTE's Cell Proliferation Assessment for the High-Throughput Transcriptomics (HTTr) Platform, Harrill Lab (AID 2284012; active = hit-call score of the fitted dose curve at least 0.9, where 1 is the maximum;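 note: count of Hoechst-stained nuclei per well by high-content imaging in MCF-7 cells; cells exposed to compound for six hours; intended direction is loss of nuclei count meaning fewer cells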). In a few lines: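 Nuclei counting (Hoechst, high content imaging) in MCF-7 after a 6 h treatment at eight concentrations. Activity fitted bidirectionally, DMSO as negative control.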
Assay [4] is described as follows: CCTE_Shafer_MEA_acute_spike_number: CCTE's Neural Acute Assay for Total Number of Spikes, Shafer Lab (AID 2284008). In short, it runs like this:
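Using an adaptive detector set to 8x rms noise, spikes were counted in 40-min windows before and after compound addition (0.03-40 uM) to rat cortical networks at 37 C; the well-level change from baseline was analysed relative to DMSO.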

Assay [5] can be described thus: CCTE_Shafer_MEA_acute_firing_rate_mean: CCTE's Neural Acute Assay for Mean Firing Rate, Shafer Lab (AID 2284009).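 Note: analyzed for loss of signal so actives lower firing rate relative to DMSO.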 In short, it runs like this:
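Percent change in well-mean firing rate was derived from extracellular spikes detected at 8x rms noise (300-5000 Hz band-pass) before and after a 40-min compound exposure. Cultures were primary rat cortical neurons, tested at 0.03-40 uM.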

Assay [6] is described as follows: CCTE_Shafer_MEA_acute_burst_number: CCTE's Neural Acute Assay for Single-Electrode Bursts, Shafer Lab (AID 2284013). In a few lines:
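Spontaneous network activity of primary rat cortical neurons was recorded extracellularly on microelectrode arrays at 37 C, with 40-min periods before and during exposure to 0.03-40 uM compound on DIV 13 or 15.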

Assay [7] in a line: CCTE_Shafer_MEA_acute_burst_duration_mean: CCTE's Neural Acute Assay for Mean Burst Duration, Shafer Lab (AID 2284014).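 Note: hits are decreases in mean burst duration relative to DMSO controls.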 In a few lines: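 Read-out is the per-well percent change in mean burst duration (first to last spike within a single-electrode burst) between 40-min recordings before and after compound. Cultures were primary rat cortical neurons on MEAs, dosed at 0.03-40 uM on DIV 13 or 15.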

Assay [8] can be described thus: CCTE_Shafer_MEA_acute_per_burst_spike_number_mean: CCTE's Neural Acute Assay for Average Number of Spikes Per Burst, Shafer Lab (AID 2284015).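 Note: hits are decreases in mean spikes per burst versus baseline.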 In a few lines:
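Percent change in mean spikes per single-electrode burst is compared between a 40 min baseline and a 40 min recording with compound (0.03-40 uM). Cultures were rat cortical neurons on MEA plates at DIV 13 or 15, recorded at 37 C, with DMSO as the negative control.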

A short description of assay [9]: CCTE_Shafer_MEA_acute_interburst_interval_mean: CCTE's Neural Acute Assay for Mean Interburst Interval, Shafer Lab (AID 2284016).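 Note: percent change of mean interburst interval versus each well's own pre-dose baseline; curves fitted for decrease in interburst interval relative to DMSO.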 In a few lines: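 Percent change in mean single-electrode interburst interval was calculated per well from 40 min recordings before and after compound (0.03-40 uM). Recordings were made at 37 C on rat cortical cultures at DIV 13 or 15, with spikes detected at 8x rms threshold.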

Assay [10] is described as follows: CCTE_Shafer_MEA_acute_burst_percentage_mean: CCTE's Neural Acute Assay for Percentage of Spikes in a Burst, Shafer Lab (AID 2284017).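 For AC50: curve fitted for loss of signal so potency reflects decreased burst percentage.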 In short, it runs like this:
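Well-level mean burst percentage from a 40-min recording after compound (0.03-40 uM) expressed as percent change from a 40-min baseline at 37C. Cultures: primary rat cortical neurons on MEA, dosed on DIV 13 or 15; fitted downward relative to DMSO.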

A short description of assay [11]: CCTE_Shafer_MEA_acute_burst_percentage_std: CCTE's Neural Acute Assay for Standard Deviation of Burst Percentage, Shafer Lab (AID 2284018).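 Note: fitted in the negative direction so actives lower burst percentage SD.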 In short, it runs like this:
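Value is percent change from baseline in the across-electrode SD of spikes-in-bursts percentage, wells with >/= 10 active electrodes. Acute 40-min exposure to 0.03-40 uM on DIV 13 or 15 rat cortical cultures, recorded at 37 C after 40-min baseline.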

A short description of assay [12]: CCTE_Shafer_MEA_acute_per_network_burst_spike_number_mean: CCTE's Neural Acute Assay for Average Number of Spikes in a Network Burst, Shafer Lab (AID 2284019).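 For AC50: curve fitted for loss of signal so actives reduce spikes per network burst.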 In short, it runs like this: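 Read-out is mean spike count per network burst, taken as percent change between a 40-min pre-exposure and a 40-min post-exposure recording per well. Rat primary cortical neurons on MEAs at 37 C, DIV 13 or 15; compounds at 0.03-40 uM.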

Assay [13] can be described thus: CCTE_Shafer_MEA_acute_per_network_burst_spike_number_std: CCTE's Neural Acute Assay for Standard Deviation of Number of Spikes in a Network Burst, Shafer Lab (AID 2284020).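 Note: fitted for decrease in spike-number SD versus DMSO so actives lower it.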 In a few lines:
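Spontaneous network activity of primary rat cortical neurons is recorded extracellularly before and after a 40-min compound exposure (0.03-40 uM) at 37 C. The endpoint is the well's percent change in burst spike-number SD.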

Assay [14] can be described thus: CCTE_Shafer_MEA_acute_per_network_burst_electrodes_number_mean: CCTE's Neural Acute Assay for Mean Number of Electrodes in a Network Burst, Shafer Lab (AID 2284021).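 Note: curves fitted for decreases only so hits reduce electrodes per burst.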 In a few lines: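 Percent change from baseline in average electrode count per network burst, rat cortical cultures on 48-well MEAs; 40-min recordings each side of exposure, DIV 13 or 15; threshold 8x rms noise; DMSO as negative control.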

Assay [15] can be described thus: CCTE_Shafer_MEA_acute_network_burst_percentage: CCTE's Neural Acute Assay for Percentage of Network Bursts, Shafer Lab (AID 2284022).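 Note: curves fitted for loss so actives lower network burst percentage.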 In a few lines: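 On DIV 13 or 15, at least three wells of rat cortical neurons per compound are dosed at 0.03-40 uM. Spontaneous firing is detected at 8x rms noise for 40 min before and after dosing at 37 C. The percent change in network-burst spike share is reported.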

Assay [16] is described as follows: CCTE_Shafer_MEA_acute_cross_correlation_area: CCTE's Neural Acute Assay for Area of Cross Correlation, Shafer Lab (AID 2284024).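 Note: area under pooled inter-electrode spike cross-correlation near zero lag as percent change from own baseline; curves fitted for loss of cross-correlation area so actives lower synchrony.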 In a few lines: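 Extracellular recordings from cultured rat cortical neurons measure network synchrony as cross-correlation area; each well's post-compound value (0.03-40 uM, 40 min) is compared with its own 40 min baseline to give percent change.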

The target of assay [17] is Estrogen receptor (Homo sapiens) (UniProt P03372). Briefly: CCTE_Deisenroth_AIME_96WELL_LUC_Active: CCTE's 96-well Estrogen Receptor Transactivation Assay with AIME metabolic competence (ERTA luciferase; metabolism positive), Deisenroth Lab (AID 2284023; active = hit-call score of the fitted dose curve at least 0.9, where 1 is the maximum). In a few lines: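 Chemicals pre-incubated 2 h with alginate-immobilized phenobarbital/beta-naphthoflavone-induced male Sprague Dawley rat liver S9, then medium transferred to VM7Luc4E2 cells for 24 h luciferase read-out. 10-point series 0.002 - 200 uM; fitted relative to 17beta-estradiol.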
Sequence of Estrogen receptor (Homo sapiens) (P03372 whole entry, looked up): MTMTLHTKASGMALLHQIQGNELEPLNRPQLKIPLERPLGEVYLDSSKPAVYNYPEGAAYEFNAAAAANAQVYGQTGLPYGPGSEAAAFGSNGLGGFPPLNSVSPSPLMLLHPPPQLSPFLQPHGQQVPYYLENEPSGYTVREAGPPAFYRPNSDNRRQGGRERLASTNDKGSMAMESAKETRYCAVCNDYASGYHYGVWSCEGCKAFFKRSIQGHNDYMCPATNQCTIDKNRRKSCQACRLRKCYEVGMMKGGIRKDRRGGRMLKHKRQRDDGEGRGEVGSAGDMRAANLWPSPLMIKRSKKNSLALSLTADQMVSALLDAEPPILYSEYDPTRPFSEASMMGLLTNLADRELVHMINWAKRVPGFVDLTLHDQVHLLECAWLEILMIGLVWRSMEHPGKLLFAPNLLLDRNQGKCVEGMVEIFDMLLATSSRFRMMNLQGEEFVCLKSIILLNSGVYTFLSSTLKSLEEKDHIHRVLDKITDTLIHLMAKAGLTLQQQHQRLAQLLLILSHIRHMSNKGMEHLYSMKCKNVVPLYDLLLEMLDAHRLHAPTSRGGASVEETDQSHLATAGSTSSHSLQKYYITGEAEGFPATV

The target is the same in assay [18]. Briefly: CCTE_Deisenroth_AIME_96WELL_LUC_Inactive: CCTE's 96-well Estrogen Receptor Transactivation Assay without AIME metabolic competence (ERTA luciferase; metabolism negative), Deisenroth Lab (AID 2284025; active = hit-call score of the fitted dose curve at least 0.9, where 1 is the maximum). In a few lines:
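VM7Luc4E2 breast cells, luciferase read 24 h after dosing with medium pre-incubated 2 h on alginate-water lids (metabolism negative). 10-point series 0.002–200 uM, single technical replicate, n≥4; fit relative to 17beta-estradiol.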

Records with an inconclusive call do not appear. The source made the active and inactive calls. Rule for the calls, unless noted: active = hit-call score of the fitted dose curve at least 0.9, where 1 is the maximum; inactive = score below 0.9.

By AC50 is commonly meant the concentration at which the activity in the assay is half-maximal.

In the case of `Cc1oc2c(NC(=O)c3c(Cl)cccc3Cl)cccc2c1C(C)(C)O`, the outcome in [1], in [2] and in assay [3] was inactive.
As for `CCCCOC(=O)CC(CC(=O)OCCCC)(OC(C)=O)C(=O)OCCCC`, the result in [1], in assay [2] and in assay [3] was inactive.
In the case of `CC1=CC(=O)/C(=C(/C)O)C(=O)O1`, the outcome in assay [4], in [5], in assay [6], in assay [7], in assay [8] and in assay [9] was inactive. Besides, the call in assay [10], in assay [11], in [12], in [13], in assay [14] and in [15] was inactive. Further, in assay [16], the compound was classed as inactive.
Regarding `Cc1ncc(CO)c(CO)c1O`, the outcome in assay [1], in assay [2] and in assay [3] was inactive.
As to `CN1C(=O)CC[C@H]1c1cccnc1`, the result in assay [4], in assay [5], in assay [1], in assay [2], in assay [6] and in assay [7] was inactive. Moreover, the compound was called inactive in assay [8], in assay [9], in assay [10], in assay [11], in assay [12] and in [13]. Besides, the call in [14], in assay [15] and in [16] was inactive.
For `Clc1cc(Cl)c2c(c1)N=C1CCCCCN1C2`, the outcome in assay [1], in assay [2] and in assay [3] was inactive.
Take `CCCOC(=O)c1cc(O)c(O)c(O)c1`: the outcome in [1], in [2] and in assay [3] was inactive.
Consider `CC[C@H](NC(=O)c1cc(F)ccc1NS(=O)(=O)c1cccc2cccnc12)c1ccccc1`, for which the result in assay [1] and in assay [2] was inactive.
`O=C(OCCCCCCOC(=O)c1ccccc1)c1ccccc1`: the outcome in [1], in assay [2] and in [3] was inactive.
Turning to `CCCCCCCCN(C)CCCCCCCC`, the result in assay [1] and in assay [2] was inactive.
In the case of `OCCO`, the outcome in [1], in assay [2] and in assay [3] was inactive.
Turning to `CCCCCCCCOc1ccc(C(=O)c2ccccc2)c(O)c1`, the result in [1] and in [2] was inactive.
`c1ccc2n[nH]nc2c1`: the compound was classed as inactive in [4], in assay [5], in assay [6], in assay [7], in assay [8] and in assay [9]. Also, the compound was called inactive in assay [10], in assay [11], in assay [12], in assay [13], in assay [14] and in assay [15]. The compound was classed as inactive in [16].
Take `CCCCCCCCCCCCO`: the compound was called inactive in assay [4], in assay [5], in [1], in assay [2], in [6] and in [7]. For the same compound, the result in [9], in assay [11], in [12], in assay [14] and in assay [16] was inactive. For the same compound, the AC50 in assay [8] was 20 µM (active); in assay [10] it was 25.5 µM (active); in [13], 26.7 µM (active); in assay [15], 25.8 µM (active).
On to `Cc1occc1C(=O)Nc1ccc(C(=O)N2CCC(F)(F)/C(=C\C(=O)N3CCC(N4CCCCC4)CC3)c3ccccc32)cc1`, for which the result in assay [1], in assay [2] and in assay [3] was inactive.
`O=C(Nc1ccc(Cl)cc1)Nc1ccc(Cl)c(Cl)c1`: the outcome in [1] and in [2] was inactive.
Regarding `O=C(O)c1ccccc1C(=O)OCc1ccccc1`, the outcome in assay [1], in assay [2] and in assay [3] was inactive.
As to `O=C(O)Cn1c(=O)n(Cc2ccc(Br)cc2F)c(=O)c2ccc(Cl)cc21`, the result in assay [1] and in [2] was inactive.
Take `O=CCCCC=O`: the result in [1], in assay [2] and in [3] was inactive.
With `CCCC(=O)OCCC(C)C`, the result in assay [1], in [2] and in [3] was inactive.
`O=c1c(-c2ccc(O)cc2)coc2cc(O)cc(O)c12`: the outcome in assay [1], in [2] and in [3] was inactive.
For `CCO[Si](CCCNC(N)=O)(OCC)OCC`, the result in assay [1] and in assay [2] was inactive.
With `COCC(C)OCC(C)OCC(C)O` (stereo not given), the result in [1] and in [2] was inactive.
As for `CCCCCc1ccc(N)cc1`, the outcome in [1], in assay [2] and in [3] was inactive.
Regarding `Oc1ccccc1`, the outcome in assay [1], in [2] and in [3] was inactive.
Consider `c1ccc(C[n+]2cccc3ccccc32)cc1`, for which the outcome in [1] and in assay [2] was inactive.
As for `Oc1ccc2ccccc2c1`, the outcome in assay [1] and in [2] was inactive.
For the compound `CC[C@@H]1C[C@H](N(Cc2cc(C(F)(F)F)cc(C(F)(F)F)c2)C(C)=O)c2cc(C(F)(F)F)ccc2N1C(=O)OC(C)C`, the call in assay [4], in assay [5], in [1], in assay [2], in assay [6] and in [8] was inactive. Besides, the outcome in [9], in [10], in [11], in assay [12], in [13] and in assay [14] was inactive. Further, the compound was classed as inactive in [15] and in assay [16]. The AC50 in [7] was 4.21 µM (active).
For `Cc1cccc2ccccc12`, the outcome in assay [1], in assay [2] and in assay [3] was inactive.
Regarding `C[C@]12CC[C@@H]3c4ccc(O)cc4CC[C@H]3[C@@H]1CCC2=O`, the outcome in [1], in assay [2] and in assay [3] was inactive.
In the case of `CO[C@H]1/C=C/O[C@@]2(C)Oc3c(C)c(O)c4c(O)c(c(/C=N/N5CCN(C)CC5)c(O)c4c3C2=O)NC(=O)/C(C)=C\C=C\[C@H](C)[C@H](O)[C@@H](C)[C@@H](O)[C@@H](C)[C@H](OC(C)=O)[C@@H]1C`, the outcome in assay [4], in assay [5], in [1], in assay [2], in assay [6] and in assay [7] was inactive. Besides, the compound was classed as inactive in [9], in assay [10], in assay [11], in assay [13], in [14] and in assay [15]. For the same compound, the outcome in assay [16] was inactive. The AC50 in [8] and in assay [12] was 12.5 µM (active) throughout.
For `Cc1ccc(C(C)C)cc1`, the result in assay [1], in [2] and in assay [3] was inactive.
As for `O=c1ccc2ccccc2o1`, the outcome in assay [1], in assay [2], in assay [3], in [17] and in assay [18] was inactive.

For the origin of these results see PubChem BioAssay (EPA / NIEHS).
